# High-throughput results from PubChem.
# This is a sample that favours compounds with a hit; in the whole collection about 11% have one here.
# VDR inhibitor: vitamin D3 receptor (human) inhibition | 400,000 compounds, 0.93% hits | VDR-SRC2-3 peptide fluorescence polarization, 2 h | Potency, µM, without a hit: max response, negative = inhibition, most hits filed as inhibitors | P11473; also: % is scaled to controls: 0 for no effect and ±100 for the full control effect
# Target sequence (P11473 whole entry, looked up): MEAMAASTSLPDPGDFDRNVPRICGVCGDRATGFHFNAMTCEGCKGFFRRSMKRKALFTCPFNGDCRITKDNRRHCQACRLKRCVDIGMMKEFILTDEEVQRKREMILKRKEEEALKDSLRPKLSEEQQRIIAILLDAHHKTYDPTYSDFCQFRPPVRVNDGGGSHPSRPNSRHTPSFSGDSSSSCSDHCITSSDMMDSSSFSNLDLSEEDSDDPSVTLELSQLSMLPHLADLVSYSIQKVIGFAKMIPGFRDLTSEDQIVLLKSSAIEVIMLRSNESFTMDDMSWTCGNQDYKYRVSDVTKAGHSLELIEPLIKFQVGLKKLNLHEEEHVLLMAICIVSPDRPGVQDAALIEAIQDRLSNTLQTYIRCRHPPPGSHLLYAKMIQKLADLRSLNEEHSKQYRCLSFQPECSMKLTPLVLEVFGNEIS
#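 Fluorescence polarization assay of small-molecule disruption of VDR binding to coregulator peptide SRC2-3. Compounds and controls pin-transferred, then read after 2 h incubation at ambient room temperature.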
# G9a inh: inhibitors of human histone lysine methyltransferase G9a; Q96KQ7; G9a H3K9 monomethylation, AlphaScreen, 2 h; Potency, µM (titrated, usually from 102 µM), inactives show at the highest dose activity, negative = inhibition, usual class: inhibitors; 350,000 compounds, 8.8% hits; AID 504332; also: % is scaled to controls: 0 for no effect and ±100 for the full control effect; nearly all actives have a fitted effect of over 75% in size
# Target sequence (Q96KQ7 913-1193 limits assumed): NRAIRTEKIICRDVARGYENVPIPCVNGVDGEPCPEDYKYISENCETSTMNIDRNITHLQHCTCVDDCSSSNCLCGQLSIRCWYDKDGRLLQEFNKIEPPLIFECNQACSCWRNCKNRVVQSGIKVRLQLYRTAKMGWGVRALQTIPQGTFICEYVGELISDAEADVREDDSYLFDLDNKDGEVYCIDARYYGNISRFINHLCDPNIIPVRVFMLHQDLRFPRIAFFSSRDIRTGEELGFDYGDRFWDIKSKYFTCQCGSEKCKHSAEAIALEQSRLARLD
#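 Compounds were preincubated with 20 nM G9a for 15 min, after which biotinylated H3K9 peptide (500 nM) and SAM (20 uM) started a 2 h room-temperature reaction. Monomethylated product was quantified by antibody-based AlphaScreen chemiluminescence.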
# PLK1 PBD inh: blocks phosphopeptide binding to human PLK1 polo-box domain. Plk1 PBD binding of FITC phosphopeptide, fluorescence polarization. P53350. Potency, µM, for the others: max response, negative = inhibition, hits mostly inhibitors. 360,000 compounds, 2.8% hits. AID 720504; also: series mostly up to about 57 µM; % is scaled to controls: 0 for no effect and ±100 for the full control effect; nearly all actives have a fitted effect of over 65% in size
# HP1b chromo inh: inhibitors of HP1-beta chromodomain binding to methylated histone tails | Potency, µM (series often up to 114 µM), for inactives: at the highest dose activity change, negative = inhibition, actives largely listed as inhibitors | P83916 | AID 540317 | 390,000 compounds, 0.56% hits | AlphaScreen HP1-beta / biotin-H3K9me3 peptide binding; also: nearly all actives have a fitted effect of over 70% in size
#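 HP1-beta protein (50 nM final) preincubated 30 min at room temperature with biotinylated H3(1-18)K9me3 peptide (50 nM) in PBS pH 7.4, 0.01% Tween-20, then compound added for 30 min. AlphaScreen streptavidin donor/nickel chelate acceptor beads (10 ug/mL final), 30 min dark, luminescence read.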
# JMJD2A Tudor: blocks the human JMJD2A Tudor domain | O75164 | AlphaScreen JMJD2A-Tudor / H3K4me3 peptide binding | Potency, µM (doses to about 114 µM), inactives show at the highest dose activity change, negative = inhibition, most hits filed as inhibitors | 390,000 compounds, 4.4% hits | AID 504339; also: % is scaled to controls: 0 for no effect and ±100 for the full control effect; nearly all actives have a fitted effect of over 50% in size
# BAZ2B inh: inhibitors of human BAZ2B bromodomain; Q9UIF8; AlphaScreen BAZ2B-H3K14Ac peptide displacement; Potency, µM (top dose mostly 114 µM), for the others: at the highest dose activity change, negative = inhibition, actives largely listed as inhibitors; 360,000 compounds, 4.4% hits; AID 504333; also: % is scaled to controls: 0 for no effect and ±100 for the full control effect; nearly all actives have a fitted effect of over 60% in size
#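 Inhibition is scored as reduced AlphaScreen emission. The BAZ2B/b-H3(5-23)K14Ac complex (50 nM each) in PBS pH 7.4, 0.01% Tween-20 meets compound (up to 110 uM) for 30 min at RT before bead addition.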
# An asterisk follows results filed as active; ? = inconclusive; / = no result given; [ ] = remark or other dose. Calls follow the shape of the dose curve; as a rule, active = well fitted curve in the direction sought with a large enough effect; inconclusive = small, poorly fitted or top-dose-only effect, or another doubt; inactive = no such curve, though single readings can be large; an effect the other way counts as inactive or inconclusive. Potency is read from the fitted curve at half-maximal effect.
SMILES,VDR inhibitor,G9a inh,PLK1 PBD inh,HP1b chromo inh,JMJD2A Tudor,BAZ2B inh
NC(=O)c1sc2nc(-c3cccnc3)ccc2c1N,4.7%,10µM*,-13.4%,35.1%,-16.9%,-28.3%
Clc1ccc(-c2ccc(CNCc3ccccn3)o2)cc1,?,?,-3.5%,-0.7%,79.4µM*,20µM*
CCOCCN1CCN(C2c3ccccc3CSc3ccccc32)CC1 (stereo not drawn),8.8%,/,-4.4%,?,12.6µM*,/
COc1ccc(C2NC3=C(CCCC3)C(C#N)(C#N)C2(C#N)C#N)cc1 (stereo not drawn),/,8.91µM*,/,/,/,-35.1%
CCOc1ccc(CN2C(=O)c3ccccc3Sc3ccc(C(=O)O)cc32)cc1,13.1%,6.2%[59 µM],/,18.3%,-13.5%,-9.5%
O=C(N/N=C/c1cc(Cl)ccc1O)c1cccnc1,7.1%,/,-2.6%,52.5%,44.7µM*,7.94µM*
C=C1CCC2[C@](C)(CO)C(O)CC[C@]2(C)C1C/C=C1/C(=O)OCC1O (stereo partly drawn),-2.3%,17.2%[59 µM],/,/,/,/
Cc1cc(C)n(-c2nc(NCC3CCCO3)c3c4c(sc3n2)COC(C)(C)C4)n1 (stereo not drawn),11.0%,1.78µM*,-13.2%,33.6%,-15.2%,10.1%
CCCCN=Cc1sc2ccc(OCC)cc2c1O,?,?,26.7µM*,?,28.2µM*,79.4µM*
CCc1ccccc1NC(=O)c1cc(S(=O)(=O)N(CC)c2ccccc2)ccc1F,0.0%,6.3%[59 µM],/,28.3%,-5.2%,8.9%
Cc1ccc(C(=O)Nc2ccc(F)cc2)cc1NC1=NC2CS(=O)(=O)CC2S1 (stereo not drawn),-1.3%,/,4.5%,34.0%,-14.5%,-1.3%
Cc1cc(C)nc(SCNC(=O)c2ccccc2)n1,-4.9%,10µM*,-21.7%,45.1%,?,-13.2%
O=C(CN(c1ccccc1)S(=O)(=O)c1ccccc1[N+](=O)[O-])Nc1cccnc1,-7.1%,3.6%,3.1%,25.9%,-12.9%,?
COC(=O)N/N=C/c1sc(N2CCCCC2)nc1-c1cccs1,-6.6%,50.1µM*,-0.5%,16.4%,?,?
C=CCN(c1ccc(C(=O)Nc2cccc(C)c2)cc1)S(C)(=O)=O,-4.3%,-8.4%,-16.8%,-10.9%,-14.6%,-2.5%
Cc1ccccc1NC(=S)N(CCN(C)C)C(C)c1ccco1 (stereo not drawn),-1.5%,1.7%[59 µM],-7.4%,7.8%,-8.1%,-3.9%
CCNC(=O)CSc1nc2ccccc2c(=O)n1OC,8.5%,79.4µM*,-4.8%,19.2%,8.1%,0.2%
Brc1ccc(C2=Nc3cccc4cccc(c34)N2)o1,-29.6%,15.8µM*,-17.0%,44.7µM*,?,?
CC(C)c1nnc(NC(=O)c2cccc(NC(=O)C(F)(F)F)c2)s1,1.2%,12.6µM*,21.2µM*,-6.6%,-12.1%,-11.7%
Cc1ccc(S(=O)(=O)NNC(=O)CCCCC(=O)NNS(=O)(=O)c2ccc(C)cc2)cc1,35.0%,44.7µM*,-19.1%,44.1%,-4.2%,-11.8%
CCOc1ccccc1NC(=O)CSc1nnc(-c2ccco2)n1Cc1ccco1,0.6%,17.8µM*,-10.3%,7.4%,-33.8%,?
CCOC(=O)c1c(NC(=O)c2ccco2)sc2c1CCCC2,?,7.4%[59 µM],26.7µM*,-12.8%,?,/
CC1CCN(C(=O)c2ccc(S(=O)(=O)Cc3ccccc3F)c([N+](=O)[O-])c2)CC1,0.7%,-6.5%,-13.3%,-12.4%,-20.0%,-4.2%
Cc1cc(C(=O)N2CCC(C(F)(F)F)n3nccc32)on1 (stereo not drawn),19.2%,-1.4%[12.7 µM],-1.5%,24.1%,5.8%,27.6%
CCOC(=O)c1ccc(N2C(=O)c3[nH]nc(-c4ccccc4)c3C2c2cccs2)cc1 (stereo not drawn),-7.2%,-14.9%[59 µM],/,12.4%,?,/
SMILES,VDR inhibitor,G9a inh,PLK1 PBD inh,HP1b chromo inh,JMJD2A Tudor,BAZ2B inh
COc1cccc(C(=O)NCC(c2ccco2)N2CCOCC2)c1 (stereo not drawn),-12.8%,6.8%,-6.7%,33.3%,-6.1%,14.4%
CN(CC1COc2ccccc2O1)C(=O)CSc1nncs1 (stereo not drawn),-6.7%,/,7.6%,37.1%,-6.8%,/
COc1ccc2c(CC(=O)Nc3ccc(OC)nc3)coc2c1,-5.4%,?,-9.8%,5.0%,-12.8%,-35.1%
OC(CON=C1c2ccccc2-c2ccccc21)CN1CCNCC1 (stereo not drawn),3.5%,50.1µM*,-8.4%,?,3.55µM*,20µM*
CCNC(=S)NNC(=O)c1cc(C2CC2)nc2ccccc12,5.1%,17.5%,-10.0%,20.8%,2.0%,-1.4%[57.1 µM]
O=C(Cc1nc2ccccc2[nH]1)c1ccc(Cl)cc1,-20.7%,4.3%,-3.7%,18.2%,-18.7%,-2.9%
CCc1ccccc1OCC(=O)Nc1cc(S(=O)(=O)N(CC)CC)ccc1N1CCOCC1,5.7%,4.5%[59 µM],-17.7%,58.2%,-24.7%,3.9%
CC(C)(C)C(=O)C(Cl)C(=O)Nc1ccccc1 (stereo not drawn),20µM*,?,10.6µM*,52.7%,-1.4%,-3.2%
CCCc1nnn(S(=O)(=O)c2ccc([N+](=O)[O-])cc2)c1CCC,-18.4%,/,-5.2%,23.8%,-0.7%,/
CNc1cccccc1=S,?,3.55µM*,?,-19.3%,11.2µM*,10µM*
COC(=O)c1cc(OC)nc(OC)c1,-14.1%,-3.3%,-1.9%,43.9%,-5.3%,4.2%
C=CCNCCCOc1ccc(Cl)cc1C(C)(C)C,-14.9%,10µM*,-1.9%,?,4.47µM*,39.8µM*
Cc1noc(C)c1S(=O)(=O)NC(=O)C1(C)CCN1C(=O)CC(c1ccccc1)c1ccccc1 (stereo not drawn),/,/,1.2%,/,/,/
Cc1ccccc1NC(=O)COC(=O)Cc1ccsc1,-2.0%,5.6%,26.7µM*,-6.0%,-14.1%,-14.5%
C=CCOn1c(=O)c(-c2cc3ccccc3o2)[n+]([O-])c2ccccc21,2.8%,?,29.9µM*,-10.3%,14.4%[11.4 µM],-2.2%
CN1CCN(c2cc3c(c4c2[nH]c2ccccc24)C(=O)CC(C)(C)C3)CC1,-16.8%,56.2µM*,-8.1%,20.1%,?,-32.1%
CCOC(=O)C1CC2=C(CC(C)(C)CC2=O)N(CCOC)C1=O (stereo not drawn),3.7%,/,-2.3%,38.5%,5.1%,/
CCOC(=O)CSc1nnc(NCC(=O)OC)c(=O)[nH]1,39.8µM*,?,?,6.5%,-16.2%,11.4%
CCOc1cccc(C2C(C(=O)c3ccc(C)o3)=C(O)C(=O)N2c2nnc(C)s2)c1 (stereo not drawn),7.0%,/,-3.0%,?,1.12µM*,/
COC(=O)c1ccc(NC(=O)c2nn(C)c3c2CS(=O)(=O)c2ccccc2-3)cc1,5.1%,1.1%[59 µM],/,10.7%,-15.8%,-2.7%
